Consider 10 compounds from PubChem BioAssay (NCI).

Structures are written as SMILES. About 79,000 compounds went through this panel and 15% of them were active in at least one assay; those are over-represented in the sample as a whole. Values without a mark were called inactive. Calls of active or inactive are those of the source. Cut-off read from the data, not from the text of the source: active = growth inhibition above about 70%; inactive = the rest.

A short description of test [1]: NCI Yeast Anticancer Drug Screen. Data for the rad50 strain (AID 155).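 Note: 0% = growth of vehicle-only cultures of the same strain.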 Particulars: S. cerevisiae rad50 strain growth inhibition, hits give high values. Put shortly:
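Relative growth inhibition (compound vs vehicle) was measured in yeast with a defined repair-gene alteration.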

A short description of test [2]: NCI Yeast Anticancer Drug Screen. Data for the mec2-1 strain (AID 157). Conditions: S. cerevisiae mec2-1 strain, hits give high values. The essentials:
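Yeast mec2-1 mutant treated with compound. Readout: growth inhibition vs vehicle controls.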

Test [3] is described as follows: NCI Yeast Anticancer Drug Screen. Data for the sgs1 mgt1 strain (AID 161).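 Note: 0% = growth of cultures given vehicle only.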 Particulars: S. cerevisiae sgs1 mgt1 strain, hits give high values. The essentials:
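Inhibition of yeast growth, normalised to vehicle-treated controls, is reported for a strain bearing genetic alterations in DNA damage repair.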

The nature of test [4]: NCI Yeast Anticancer Drug Screen. Data for the cln2 rad14 strain (AID 165).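 Note: 0% = growth equal to vehicle treated cultures.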 Particulars: S. cerevisiae cln2 rad14 strain, hits give high values. The essentials:
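cln2 rad14 yeast strain; compound exposure; growth inhibition read vs vehicle controls.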

Test [5] is described as follows: NCI Yeast Anticancer Drug Screen. Data for the bub3 strain (AID 167). Particulars: S. cerevisiae bub3 mutant strain, hits give high values. Put shortly: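 Screening used yeast with an engineered genetic alteration affecting cell cycle control. Compound-exposed cultures were compared with vehicle cultures, and reduced growth was taken as inhibition.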
Test [6] in a line: NCI Yeast Anticancer Drug Screen. Data for the mlh1 rad18 strain (AID 175). Particulars: S. cerevisiae mlh1 rad18 strain growth inhibition, hits give high values. The essentials:
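Yeast w/ defined DNA-repair lesions; compound exposure; growth vs vehicle controls → % inhibition.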

The mark [7] stands for this setting: at 5.0 µM (retest, dose inferred, filed as 0.5).
[8] abbreviates: at 50.0 µM (retest, dose inferred, filed as 5.0).

Consider `S=C(Nc1ccccc1)N(Cc1ccccc1)c1ccccc1`, for which the growth inhibition is -7% in test [1] (setting [7]); 51% in test [1] (setting [8]); 62% in test [1] (at 50.0 µM); 10% in test [2] (setting [7]); 57% in test [2] (setting [8]); 28.6% in test [2] (at 50.0 µM). The growth inhibition in test [3] (setting [7]) was -7%; in test [3] (setting [8]) it was 50%; in test [3] (at 50.0 µM), 46.2%; in test [4] (setting [7]), -8%; in test [4] (setting [8]), 8%; in test [4] (at 50.0 µM), 32.5%. The growth inhibition in test [5] (setting [7]) is 3%; in test [5] (setting [8]), 42%; in test [5] (at 50.0 µM) it was 65.9%; in test [6] (setting [7]) it was 4%; in test [6] (setting [8]), 72% (active); in test [6] (at 50.0 µM), 48.7%.

In the case of `CC(C)OP(=O)(CCCCCCCCC/C=C/c1ccc2c(c1)OCCOCCOCCOCCO2)OC(C)C`, the growth inhibition was 20% in test [1] (setting [7]); 98% (active) in test [1] (setting [8]); 97.8% (active) in test [1] (at 50.0 µM); 4% in test [2] (setting [7]); 99% (active) in test [2] (setting [8]); 92.3% (active) in test [2] (at 50.0 µM). Besides, the growth inhibition is -4% in test [3] (setting [7]); 98% (active) in test [3] (setting [8]); 98.2% (active) in test [3] (at 50.0 µM); 7% in test [4] (setting [7]); 98% (active) in test [4] (setting [8]); 97.3% (active) in test [4] (at 50.0 µM). The growth inhibition was -11% in test [5] (setting [7]); 99% (active) in test [5] (setting [8]); 98.3% (active) in test [5] (at 50.0 µM); 24% in test [6] (setting [7]); 99% (active) in test [6] (setting [8]); 98.1% (active) in test [6] (at 50.0 µM).

In the case of `CN(C)C(=S)N1C(=S)N(c2ccccc2)C(=Nc2ccccc2)C1=Nc1ccccc1`, the growth inhibition is -25% in test [1] (setting [7]); -4% in test [1] (setting [8]); 49.4% in test [1] (at 50.0 µM); -9% in test [2] (setting [7]); -11% in test [2] (setting [8]); -23.6% in test [2] (at 50.0 µM). Besides, the growth inhibition was -3% in test [3] (setting [7]); -12% in test [3] (setting [8]); -5% in test [3] (at 50.0 µM); -18% in test [4] (setting [7]); -12% in test [4] (setting [8]); -18.3% in test [4] (at 50.0 µM). Besides, the growth inhibition in test [5] (setting [7]) is -13%; in test [5] (setting [8]), -8%; in test [5] (at 50.0 µM), -30.1%; in test [6] (setting [7]) it was -20%; in test [6] (setting [8]), -24%; in test [6] (at 50.0 µM), -7.7%.

For the compound `CCC(CO)Nc1nc2cc(Cl)ccc2c2ccc(Cl)cc12` (stereo not given), the growth inhibition in test [1] (setting [7]) is 19%; in test [1] (setting [8]), 98% (active); in test [1] (at 50.0 µM), 93.6% (active); in test [2] (setting [7]), 2%; in test [2] (setting [8]) it was 99% (active); in test [2] (at 50.0 µM) it was 94.8% (active). The growth inhibition in test [3] (setting [7]) was 24%; in test [3] (setting [8]), 97% (active); in test [3] (at 50.0 µM) it was 95.6% (active); in test [4] (setting [7]), -4%; in test [4] (setting [8]), 97% (active); in test [4] (at 50.0 µM), 89.8% (active). For the same compound, the growth inhibition in test [5] (setting [7]) was 11%; in test [5] (setting [8]), 97% (active); in test [5] (at 50.0 µM), 95.5% (active); in test [6] (setting [7]) it was 20%; in test [6] (setting [8]) it was 96% (active); in test [6] (at 50.0 µM), 94% (active).

Regarding `O=C1/C(=C\c2ccc(Cl)cc2Cl)Sc2scc(-c3ccc(O)c(O)c3)[n+]21`, the growth inhibition was 18% in test [1] (setting [7]); 55% in test [1] (setting [8]); 86.2% (active) in test [1] (at 50.0 µM); 6% in test [2] (setting [7]); 67% in test [2] (setting [8]); 76.9% (active) in test [2] (at 50.0 µM). Further, the growth inhibition in test [3] (setting [7]) is 15%; in test [3] (setting [8]) it was 71% (active); in test [3] (at 50.0 µM), 97.8% (active); in test [4] (setting [7]), 1%; in test [4] (setting [8]), 71% (active); in test [4] (at 50.0 µM), 46.5%. The growth inhibition in test [5] (setting [7]) was -10%; in test [5] (setting [8]), 81% (active); in test [5] (at 50.0 µM), 85.7% (active); in test [6] (setting [7]), 28%; in test [6] (setting [8]), 68%; in test [6] (at 50.0 µM) it was 91.8% (active).

Take `CC(=O)c1cccc(NC2C(N)C(NC(=O)N(C)C)(C(C)O)C(C)(O)C2(O)COC(=O)c2c(C)cccc2O)c1` (stereo not given): the growth inhibition in test [1] (setting [7]) is 42%; in test [1] (setting [8]), 96% (active); in test [1] (at 50.0 µM) it was 93% (active); in test [2] (setting [7]) it was 17%; in test [2] (setting [8]), 98% (active); in test [2] (at 50.0 µM), 94.5% (active). Further, the growth inhibition in test [3] (setting [7]) was 44%; in test [3] (setting [8]), 97% (active); in test [3] (at 50.0 µM), 94.6% (active); in test [4] (setting [7]), 21%; in test [4] (setting [8]), 96% (active); in test [4] (at 50.0 µM), 92% (active). In addition, the growth inhibition in test [5] (setting [7]) was 36%; in test [5] (setting [8]), 98% (active); in test [5] (at 50.0 µM) it was 93.8% (active); in test [6] (setting [7]), 47%; in test [6] (setting [8]), 97% (active); in test [6] (at 50.0 µM), 93.2% (active).

As to `COC(=O)C12OCC34C(CC5C(C)C6=CC(=O)OC6=CC5(C)C3C(O)C1O)OC(=O)C(O)C24` (stereo not given), the growth inhibition in test [1] (setting [7]) was 26%; in test [1] (setting [8]), 84% (active); in test [1] (at 50.0 µM) it was 89.7% (active); in test [2] (setting [7]) it was 30%; in test [2] (setting [8]) it was 82% (active); in test [2] (at 50.0 µM) it was 91.4% (active). Moreover, the growth inhibition is -18% in test [3] (setting [7]); 94% (active) in test [3] (setting [8]); 91% (active) in test [3] (at 50.0 µM); -6% in test [4] (setting [7]); 96% (active) in test [4] (setting [8]); 88.1% (active) in test [4] (at 50.0 µM). Also, the growth inhibition in test [5] (setting [7]) was -2%; in test [5] (setting [8]) it was 95% (active); in test [5] (at 50.0 µM), 89.3% (active); in test [6] (setting [7]) it was 33%; in test [6] (setting [8]), 93% (active); in test [6] (at 50.0 µM), 81.3% (active).

Turning to `CCCCCCCCCCCCOC(=O)C[n+]1cccc(C(=O)Nc2ccccc2)c1`, the growth inhibition was 96% (active) in test [1] (setting [7]); 98% (active) in test [1] (setting [8]); 99.2% (active) in test [1] (at 50.0 µM); 97% (active) in test [2] (setting [7]); 99% (active) in test [2] (setting [8]); 99.4% (active) in test [2] (at 50.0 µM). For the same compound, the growth inhibition in test [3] (setting [7]) was 95% (active); in test [3] (setting [8]) it was 99% (active); in test [3] (at 50.0 µM) it was 99.5% (active); in test [4] (setting [7]), 96% (active); in test [4] (setting [8]) it was 99% (active); in test [4] (at 50.0 µM) it was 98.9% (active). The growth inhibition in test [5] (setting [7]) was 96% (active); in test [5] (setting [8]) it was 98% (active); in test [5] (at 50.0 µM) it was 98.8% (active); in test [6] (setting [7]) it was 99% (active); in test [6] (setting [8]) it was 99% (active); in test [6] (at 50.0 µM), 99.2% (active).

For `Cc1ccc2c(c1)C1(SC(C)C(=O)N1c1ccc(F)cc1)C(=O)N2` (stereo not given), the growth inhibition is 11% in test [1] (setting [7]); 98% (active) in test [1] (setting [8]); 99% (active) in test [1] (at 50.0 µM); 15% in test [2] (setting [7]); 99% (active) in test [2] (setting [8]); 98.8% (active) in test [2] (at 50.0 µM). Moreover, the growth inhibition in test [3] (setting [7]) was 14%; in test [3] (setting [8]) it was 98% (active); in test [3] (at 50.0 µM), 98.8% (active); in test [4] (setting [7]), 11%; in test [4] (setting [8]), 98% (active); in test [4] (at 50.0 µM), 97.8% (active). The growth inhibition in test [5] (setting [7]) is 10%; in test [5] (setting [8]), 99% (active); in test [5] (at 50.0 µM), 98.6% (active); in test [6] (setting [7]) it was 11%; in test [6] (setting [8]), 99% (active); in test [6] (at 50.0 µM) it was 99% (active).

For the compound `COC(=O)[C@H]1[C@@H](C(C)C)O[C@@H](C(C)C)O[C@H]1C(F)(F)F`, the growth inhibition in test [1] (setting [7]) was -1%; in test [1] (setting [8]), 2%; in test [1] (at 50.0 µM) it was 86.7% (active); in test [2] (setting [7]) it was -13%; in test [2] (setting [8]) it was -25%; in test [2] (at 50.0 µM), 92.5% (active). For the same compound, the growth inhibition is -14% in test [3] (setting [7]); -10% in test [3] (setting [8]); 86.6% (active) in test [3] (at 50.0 µM); -15% in test [4] (setting [7]); 1% in test [4] (setting [8]); 88.5% (active) in test [4] (at 50.0 µM). For the same compound, the growth inhibition is -30% in test [5] (setting [7]); 1% in test [5] (setting [8]); 88.7% (active) in test [5] (at 50.0 µM); -15% in test [6] (setting [7]); -13% in test [6] (setting [8]); 84.4% (active) in test [6] (at 50.0 µM).
